Test [1] in a line: qHTS assay to test for compound auto fluorescence at 535 nm (green) in HEK293 cells (AID 720680). (In qHTS, concentration-response curves come from the screen itself.)
Test [2] is described as follows: qHTS assay to test for compound auto fluorescence at 460 nm (blue) in HEK293 cell free culture (AID 720681). The method, boiled down: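 Test compounds were pinned into cell-free culture medium (DMEM with 10% FBS) and fluorescence was read directly at Ex/Em 405/460 nm. Signals were expressed as fluorescence equivalents of triamterene, with DMSO vehicle as control.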

Test [3] is described as follows: qHTS assay to test for compound auto fluorescence at 535 nm (green) in HEK293 cell free culture (AID 720682). The method, boiled down:
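Each library compound, or DMSO control, is added by pintool to medium alone, comprising DMEM and 10% FBS. Emission at 535 nm following 485 nm excitation is quantified against fluorescein.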

Test [4] is described as follows: qHTS assay to test for compound auto fluorescence at 590 nm (red) in HEK293 cell free culture (AID 720683). A digest of the protocol:
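Tox21 10K library compounds were pinned into cell-free DMEM with 10% FBS and fluorescence was read at excitation 540 nm. Activity is expressed as Rose Bengal sodium equivalency.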

Test [5] in a line: qHTS assay to test for compound auto fluorescence at 590 nm (red) in HepG2 cell free culture (AID 720684). A digest of the protocol:
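Readout: intrinsic compound fluorescence at 590 nm emission after 540 nm excitation, scaled to Rose Bengal sodium. Matrix was cell-free MEM with 10% FBS; DMSO vehicle wells served as control.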

A short description of test [6]: qHTS assay to test for compound auto fluorescence at 460 nm (blue) in HepG2 cell free culture (AID 720685). A digest of the protocol:
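Cell-free plates of MEM plus 10% FBS received 23 nL compound or DMSO vehicle; blue-channel (405/460 nm) intensity scored against triamterene as reference fluorophore.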

The nature of test [7]: qHTS assay to test for compound auto fluorescence at 535 nm (green) in HepG2 cell free culture (AID 720686).
Test [8] can be described thus: qHTS assay to test for compound auto fluorescence at 460 nm (blue) in HepG2 cells (AID 720687). The method, boiled down: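 Cells (2,000/well in MEM with 10% FBS) attached overnight at 37 C, then were exposed to compound or DMSO for 1 hr at 37 C, 5% CO2. Fluorescence read at Ex/Em 405/460 nm, expressed as triamterene-equivalent signal.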
Test [9] can be described thus: qHTS assay to identify small molecule antagonists of the glucocorticoid receptor (GR) signaling pathway - cell viability counter screen (AID 720693). Note: nearly all actives have a fitted effect of over 55% in size. Note: potency is the fitted concentration of half-maximal effect.
Test [10] can be described thus: qHTS assay for identifying genotoxic compounds that show differential cytotoxicity against isogenic chicken DT40 cell lines with known DNA damage response pathways - wild type cell line (AID 743012). Note: nearly all actives have a fitted effect of over 60% in size. Note: potency is the fitted concentration of half-maximal effect. The method, boiled down: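 Viability of DNA repair-proficient chicken DT40 cells was assessed by CellTiter-Glo luminescence following 40 h compound exposure at 37 C/5% CO2.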

The nature of test [11]: qHTS assay for identifying genotoxic compounds that show differential cytotoxicity against isogenic chicken DT40 cell lines with known DNA damage response pathways - Rev3 mutant cell line (AID 743014). Note: nearly all actives have a fitted effect of over 55% in size. Note: potency is the fitted concentration of half-maximal effect.
Test [12] in a line: qHTS assay for identifying genotoxic compounds that show differential cytotoxicity against isogenic chicken DT40 cell lines with known DNA damage response pathways - Rad54/Ku70 mutant cell line (AID 743015). Note: nearly all actives have a fitted effect of over 60% in size. Note: potency is the fitted concentration of half-maximal effect.
Test [13] can be described thus: qHTS assay to identify small molecule antagonists of the androgen receptor (AR) signaling pathway - cell viability counter screen (AID 743033; note: nearly all actives have a fitted effect of over 45% in size; note: potency is the fitted concentration of half-maximal effect).
In test [14] the target is Androgen receptor (Homo sapiens) (UniProt P10275). The test is described as follows: qHTS assay to identify small molecule antagonists of the androgen receptor (AR) signaling pathway (AID 743035; active = well fitted inhibition curve with a large enough effect in the signal ratio in the repeat runs, not every such curve was filed as active; the % refers to the signal ratio; note: potency is the fitted concentration of half-maximal effect). The method, boiled down:
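Reporter HEK293 cells were exposed to compounds and R1881 overnight (16 h, 37C); beta-lactamase activity was then quantified by FRET fluorescence.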

Test [15] has the same target. Kind of test: qHTS assay to identify small molecule agonists of the androgen receptor (AR) signaling pathway using the MDA cell line (AID 743040; note: nearly all actives have a fitted effect of over 20% in size). The method, boiled down:
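Agonist activity is measured as luciferase luminescence in human MDA-kb2 cells whose MMTV reporter responds to both AR and GR. Compounds in DMSO incubate 16 h at 37C, 0% CO2, and ONE-Glo is read after 30 min.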

For test [16] the target is unchanged. Kind of test: qHTS assay to identify small molecule antagonists of the androgen receptor (AR) signaling pathway using the MDA cell line (AID 743042; note: potency is the fitted concentration of half-maximal effect; nearly all actives have a fitted effect of over 55% in size). A digest of the protocol:
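MDA-kb2 cells (human breast carcinoma, stably carrying an MMTV-luciferase reporter responsive to AR and GR) were plated at 3,000 cells/well and preincubated 5 hr at 37C, then given compound plus R1881 agonist for 16 h. ONE-Glo luminescence was read.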

The target of test [17] is Glucocorticoid receptor (Homo sapiens) (UniProt P04150). The test is described as follows: qHTS assay to identify small molecule agonists of the glucocorticoid receptor (GR) signaling pathway (AID 720691; active = well fitted activation curve with a large enough effect in the signal ratio in the repeat runs, not every such curve was filed as active; the % refers to the signal ratio). Conditions: GR-bla HeLa, beta-lactamase reporter ratio, 18 h; activation: at 62.4 µM (top of the series). A digest of the protocol: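 Compounds in DMSO, alongside positive controls, were added to GR-bla HeLa reporter cells and incubated 18 h at 37 C; GRE-driven beta-lactamase was detected by fluorescence after 2 h with FRET substrate at room temperature.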
Glucocorticoid receptor (Homo sapiens), sequence (P04150 whole entry, looked up): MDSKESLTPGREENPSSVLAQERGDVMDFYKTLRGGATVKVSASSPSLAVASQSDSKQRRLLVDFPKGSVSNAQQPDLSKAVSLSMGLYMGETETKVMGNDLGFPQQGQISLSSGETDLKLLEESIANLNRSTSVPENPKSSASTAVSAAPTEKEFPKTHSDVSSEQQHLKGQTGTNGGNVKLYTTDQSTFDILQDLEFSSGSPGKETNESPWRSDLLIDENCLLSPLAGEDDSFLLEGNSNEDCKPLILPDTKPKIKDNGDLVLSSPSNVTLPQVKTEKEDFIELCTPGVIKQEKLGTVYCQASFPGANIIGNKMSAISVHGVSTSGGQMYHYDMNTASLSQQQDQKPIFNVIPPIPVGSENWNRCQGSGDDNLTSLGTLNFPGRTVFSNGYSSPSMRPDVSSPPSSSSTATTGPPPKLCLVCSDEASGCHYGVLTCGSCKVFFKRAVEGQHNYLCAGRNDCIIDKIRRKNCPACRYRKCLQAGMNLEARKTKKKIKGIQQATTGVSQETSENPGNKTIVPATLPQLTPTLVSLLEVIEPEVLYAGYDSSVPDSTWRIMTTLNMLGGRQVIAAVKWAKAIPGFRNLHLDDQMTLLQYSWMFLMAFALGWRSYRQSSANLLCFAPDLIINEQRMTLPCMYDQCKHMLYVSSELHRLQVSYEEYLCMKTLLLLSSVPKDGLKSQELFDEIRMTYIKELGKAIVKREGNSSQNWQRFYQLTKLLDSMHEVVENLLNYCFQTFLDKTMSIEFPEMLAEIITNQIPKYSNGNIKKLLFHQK

The nature of test [18]: qHTS assay to identify small molecule antagonists of the androgen receptor (AR) signaling pathway using the MDA cell line - cell viability counter screen (AID 743041; note: nearly all actives have a fitted effect of over 45% in size; note: potency is the fitted concentration of half-maximal effect). The method, boiled down:
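qHTS viability read-out; MDA-kb2 AR-luc; R1881-stimulated; 16 h exposure at 37C, 0% CO2; CellTiter-Fluor, 30 min; fluorescence intensity.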

Test [19] has as its target Glucocorticoid receptor (Homo sapiens) (UniProt P04150). The test is described as follows: qHTS assay to identify small molecule antagonists of the glucocorticoid receptor (GR) signaling pathway (AID 720692; active = well fitted inhibition curve with a large enough effect in the signal ratio in the repeat runs, not every such curve was filed as active; the % refers to the signal ratio). The method, boiled down:
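In a 1536-well cell format, compounds were added 4 h after seeding GR-bla HeLa cells, together with dexamethasone at 5 nM final; reporter activity was measured by FRET-substrate fluorescence following 18 h at 37 C.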

Each structure is given as a SMILES string. Values joined by “and” are separate entries in the source; they are usually repeats but may differ in a detail not shown here. Identical values can stand only once. Inconclusive results are not listed. Some compounds were tested as several samples or in several runs, with calls that do not always agree. Active and inactive are the calls of the source. Unless noted, calls come from the whole dose curve; as a rule, active = well fitted curve in the direction sought with a large enough effect in the repeat runs; inconclusive = weak or mixed curves; inactive = no such curve, though single readings can be large; an effect the other way counts as inactive or inconclusive.

Androgen receptor (Homo sapiens), sequence (P10275 whole entry, looked up): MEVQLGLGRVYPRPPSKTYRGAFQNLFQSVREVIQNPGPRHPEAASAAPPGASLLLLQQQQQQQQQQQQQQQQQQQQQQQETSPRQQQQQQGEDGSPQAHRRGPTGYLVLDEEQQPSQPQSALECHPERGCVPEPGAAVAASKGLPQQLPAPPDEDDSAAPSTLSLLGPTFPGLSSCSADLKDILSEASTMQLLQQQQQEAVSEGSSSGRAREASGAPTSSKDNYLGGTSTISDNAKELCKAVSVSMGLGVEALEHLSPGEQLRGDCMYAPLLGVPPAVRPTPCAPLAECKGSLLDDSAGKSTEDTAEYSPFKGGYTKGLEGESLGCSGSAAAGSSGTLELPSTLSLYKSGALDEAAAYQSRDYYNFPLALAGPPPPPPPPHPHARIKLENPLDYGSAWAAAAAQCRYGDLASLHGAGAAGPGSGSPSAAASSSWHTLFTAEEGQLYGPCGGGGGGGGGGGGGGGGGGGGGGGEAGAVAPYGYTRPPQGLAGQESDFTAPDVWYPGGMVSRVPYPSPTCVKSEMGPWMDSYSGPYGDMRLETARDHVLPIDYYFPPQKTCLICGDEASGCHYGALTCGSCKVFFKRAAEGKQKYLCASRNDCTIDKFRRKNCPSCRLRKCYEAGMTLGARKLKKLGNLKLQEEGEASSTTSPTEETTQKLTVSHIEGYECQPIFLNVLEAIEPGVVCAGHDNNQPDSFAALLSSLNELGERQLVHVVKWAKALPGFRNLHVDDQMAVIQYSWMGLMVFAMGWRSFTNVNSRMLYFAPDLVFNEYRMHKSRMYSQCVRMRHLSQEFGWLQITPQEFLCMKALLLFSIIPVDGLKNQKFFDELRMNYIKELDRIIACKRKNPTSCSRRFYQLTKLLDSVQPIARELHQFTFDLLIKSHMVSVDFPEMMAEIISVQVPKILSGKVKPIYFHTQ

As to `Cc1cc(F)ccc1-c1cc(N2CC[C@@H](O)[C@H]2CO)ncc1N(C)C(=O)C(C)(C)c1cc(C(F)(F)F)cc(C(F)(F)F)c1`, the result in test [1], in [3], in [4] and in test [5] was inactive. For the same compound, the Potency result in test [2], in test [6], in test [7], in test [8] and in test [15] was “inactive” in each case. In addition, the Potency in test [9] is 17.1 µM (active); in test [10], 12 µM (active); in [11], 8.5 µM (active); in test [12], 10.7 µM (active); in test [13], 30.4 µM (active); in [14] it was 15.3 µM (active). Besides, the Potency in [16] is 33.8 µM (active).

Consider `CCCOC(=O)c1ccc(O)cc1`, for which the compound was classed as inactive in [1], in test [3], in test [4] and in test [5]. Also, the Potency result in [2], in test [6], in test [7], in test [8], in [17] and in [9] was “inactive” throughout. In addition, the Potency entry in test [10], in test [13] and in test [18] was “inactive” throughout. Besides, the Potency entry in test [11] was “inactive and 68.6 µM (active)”; in test [12] it was “inactive and 65.5 µM (active)”.

Regarding `CO/N=C(\C(=O)N[C@@H]1C(=O)N2C(C(=O)[O-])=C(C[n+]3ccc(N)n3CCO)CS[C@H]12)c1csc(N)n1`, the outcome in test [1], in test [3], in test [4] and in test [5] was inactive. Moreover, the Potency result in test [2], in test [6], in test [7], in [8], in [17] and in test [19] was “inactive” throughout. Also, the Potency entry in test [9], in test [11], in test [12], in test [13] and in test [18] was “inactive” in each case.

Turning to `Cc1cc(N)c2ccccc2[n+]1CCCCCCCCCC[n+]1c(C)cc(N)c2ccccc21`, the outcome in [1], in [3], in test [4] and in [5] was inactive. Also, the Potency result in [2], in test [6], in test [7], in test [8], in test [17] and in [9] was “inactive” each time. In addition, the results for the Potency in [11] and in test [18] were 2.54 µM (active) and 7.49 µM (active), respectively.

Consider `CC(=O)NC[C@H]1CN(c2ccc(N3CCOCC3)c(F)c2)C(=O)O1`, for which the call in test [1], in test [3], in test [4] and in test [5] was inactive. The Potency entry in test [2], in test [6], in test [7], in test [8], in test [17] and in [19] was “inactive” in each case. The Potency entry in [9], in test [13] and in [18] was “inactive” each time.

With `NCCCC(=O)O`, the compound was classed as inactive in [1], in [3], in [4] and in test [5]. For the same compound, the Potency result in test [2], in test [6], in test [7], in test [8], in [17] and in test [19] was “inactive” each time. The Potency result in [9], in test [12], in [13] and in test [18] was “inactive” throughout.

With `CC/C=C\C/C=C\C/C=C\C/C=C\C/C=C\C/C=C\CCC(=O)O`, the compound was classed as inactive in test [1], in [3], in test [4] and in test [5]. The Potency result in test [2], in test [6], in test [7], in test [8], in test [17] and in test [9] was “inactive” throughout. For the same compound, the Potency result in [13] and in [18] was “inactive” in each case. Further, in [10], the Potency is 26.6 µM (active).

Take `O=C(O)CCCC/C=C(\c1ccccc1)c1cccnc1`: the compound was called inactive in [1], in test [3], in [4] and in test [5]. Also, the Potency entry in [2], in test [6], in test [7], in [8], in test [9] and in test [10] was “inactive” throughout. Also, the Potency entry in [11], in test [12], in test [13] and in [18] was “inactive” in each case.

The record behind these values is PubChem BioAssay (Tox21).
